PubChem BioAssay (NCI)
The panel holds about 79,000 compounds, 15% with a hit somewhere; the sample as a whole holds those more often. A number with no mark means an inactive call. The source made the active and inactive calls. Cut-off read from the data, not from the text of the source: active = growth inhibition above about 70%; inactive = the rest. Where a SMILES comes first, the peptide text is derived from it. [ ]: non-standard residue; d: D form. The star is where a group is joined. NMeAc5c = CNC1(C(=O)O)CCCC1; Boc = CC(C)(C)OC(=O)*; OBn = c1ccc(CO*)cc1

Experiments:
[1] = NCI Yeast Anticancer Drug Screen. Data for the rad50 strain (AID 155);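 note: 0% = growth of vehicle-only cultures of the same strain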; conditions: S. cerevisiae rad50 strain growth inhibition; at 50.0 µM; active compounds read high
Outline: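 Readout: growth inhibition relative to vehicle-treated cultures. Compound exposure was carried out in a genetically defined yeast strain deficient in DNA damage repair.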

[2] = NCI Yeast Anticancer Drug Screen. Data for the mec2-1 strain (AID 157); conditions: S. cerevisiae mec2-1 strain, at 50.0 µM, active compounds read high
Outline: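 Compounds were applied to mec2-1 yeast cells. Their growth was then compared with that of vehicle-treated cultures to give growth inhibition.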

[3] = NCI Yeast Anticancer Drug Screen. Data for the sgs1 mgt1 strain (AID 161);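 note: 0% = growth of cultures given vehicle only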; conditions: S. cerevisiae sgs1 mgt1 strain, at 50.0 µM, active compounds read high
Outline: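 This yeast growth screen uses a strain with defined DNA-repair lesions; compound-treated growth is compared with vehicle-treated growth.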

[4] = NCI Yeast Anticancer Drug Screen. Data for the cln2 rad14 strain (AID 165);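 note: 0% = growth equal to vehicle treated cultures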; conditions: S. cerevisiae cln2 rad14 strain, at 50.0 µM, active compounds read high
Outline: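 Strain: cln2 rad14 yeast, altered in cell cycle control and DNA damage repair. Read-out: growth inhibition vs vehicle.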

[5] = NCI Yeast Anticancer Drug Screen. Data for the bub3 strain (AID 167); conditions: S. cerevisiae bub3 mutant strain, at 50.0 µM, active compounds read high
Outline: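 Readout: yeast growth inhibition, expressed relative to vehicle-only wells. The test organism is a mutant strain from a panel with lesions in DNA repair or checkpoint genes.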

[6] = NCI Yeast Anticancer Drug Screen. Data for the mlh1 rad18 strain (AID 175); conditions: S. cerevisiae mlh1 rad18 strain growth inhibition; at 50.0 µM; active compounds read high
Outline: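 A repair-deficient yeast strain is exposed to test compound, and growth is scored relative to vehicle-treated controls.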

Row | SMILES | growth inhibition [1] | growth inhibition [2] | growth inhibition [3] | growth inhibition [4] | growth inhibition [5] | growth inhibition [6]
1 | CC(=O)Nc1ccc(/C=C2\CCOC2=O)cc1[N+](=O)[O-] | 6.8% | 8.2% | 7.15% | 57.5% | 8% | 3.6%
2 | C[C@@H]1S[C@H](c2c(F)cccc2Cl)n2c1nc1ccccc12 | 78.7% (active) | 82.7% (active) | 86.6% (active) | 82.2% (active) | 68.2% | 78.1% (active)
3 | NNC(=O)COCC(=O)NN | -17.5% | -27.2% | -24.5% | -9.1% | -15.2% | -25.1%
4 | CCCCCn1c(=O)c2c(=O)[nH][nH]c2c2ccccc21 | -16.3% | -7.9% | -9.55% | -69.6% | -1.3% | -22.5%
5 | CCN(CC)c1ccc(/C=N\NC(=O)CCCC(=O)N/N=C/c2ccc(N(CC)CC)cc2)cc1 | -27.6% | 2.65% | -22.9% | -21.9% | 5% | -30.4%
6 | Cc1cc(Cl)ccc1OCCCC(=O)NC(Cc1c[nH]c2ccccc12)C(=O)O (stereo not given) | 3.35% | 2.9% | 17.7% | 22.4% | -2.4% | 9.35%
7 | CC1C=CC(C(=O)Nc2ccc(Cl)c(Cl)c2)N1C (stereo not given) | 1% | 12.2% | 7.6% | -33.9% | -11.9% | 2.75%
8 | N#CC(c1ccc(Cl)cc1)c1ccc(N(CCO)CCO)cc1 (stereo not given) | 9.4% | 1.25% | 2.75% | 5.85% | -12.1% | 13.8%
9 | Cn1c(=O)c2c(ncn2CCCCn2ccnc2[N+](=O)[O-])n(C)c1=O | -30.1% | -3.95% | -14.9% | 7.3% | -1.25% | -5.35%
10 | CN(/C=C1\CCCCC1=O)c1ccccc1 | -4.35% | -17.2% | -35.4% | -14.4% | -22.2% | -7%
11 | CC(=O)CC(=O)Nc1cccc(C)c1C | -8.1% | -15.2% | 15.3% | -1.7% | 9.3% | -5.6%
12 | Cc1ccc(S(=O)(=O)OC(F)(F)C(F)(F)F)cc1 | 7.8% | 5.05% | 7.95% | -8.15% | -4.05% | 5.5%
13 | COC(=O)[C@H]1C=C[C@H](OC2OC(COC(C)=O)C(OC(C)=O)C(OC(C)=O)C2OC(C)=O)n2c(=O)n(-c3ccccc3)c(=O)n21 (stereo not given in full) | 8.3% | 14% | -1.25% | 5.5% | 15.8% | -48%
14 | CCCNC(=O)Nc1ccc(OCC)cc1 | 0.1% | -11.3% | -14.8% | -36.8% | 2.2% | 5.5%
15 | O=C(c1ccc(Cl)cc1)c1cccc(Cl)c1 | -6.35% | -16.1% | -3.7% | -1.5% | -10% | 6.3%
16 | CC(C)=CCc1c(C)c(O)c(C)c(C)c1O | 7.15% | 1.25% | 9.6% | -71.9% | -11.4% | 8.05%
17 | CN(C(=O)C(Cc1ccccc1)NC(=O)OC(C)(C)C)C1(C(=O)NC(Cc2ccccc2)C(=O)OCc2ccccc2)CCCC1 (stereo not drawn) (Boc-Phe-[NMeAc5c]-Phe-OBn; configuration not given here) | -3.35% | 15.6% | -4.5% | 11.8% | 8.6% | 13.6%
18 | Cc1ccc(S(=O)(=O)/C=C(\I)c2ccc([N+](=O)[O-])cc2)cc1 | 98.8% (active) | 99.2% (active) | 99.3% (active) | 98.8% (active) | 98.9% (active) | 99.1% (active)
19 | Clc1ccc(Cc2ccc(Br)cc2)cc1 | 43.6% | -10.3% | 38.5% | 2.45% | 49% | 13.2%
20 | CS(=O)(=O)c1[nH]nc2[nH]c(=O)[nH]c(=O)c12 | -30.5% | -30.4% | -26.5% | -4.7% | -28.8% | 6.85%

Row | SMILES | growth inhibition [1] | growth inhibition [2] | growth inhibition [3] | growth inhibition [4] | growth inhibition [5] | growth inhibition [6]
21 | COc1ccc(OC)c(C(=O)C2=C(c3cc(OC)ccc3OC)CCC2)c1 | 7.3% | 38.4% | 33.2% | 2.1% | 44.4% | 28.4%
22 | O=C1c2ccccc2C(=O)c2c(O)c3c(c(O)c21)CCCC3 | -14.4% | 7.55% | -1.05% | -9.65% | 1.95% | 5.7%
23 | CCCCN1CCSC1=S | 99.5% (active) | 99.7% (active) | 98.2% (active) | 98% (active) | 99.5% (active) | 99.5% (active)
24 | Cc1ccnc2[nH]c(-c3cccc(Cl)c3)cc(=O)c12 | -23.4% | -18.6% | -41% | -33% | -24.8% | -58.5%
25 | CCC1(C(Cl)(Cl)Cl)C=CC(=O)C=C1 | 13% | 13.3% | -1.85% | 12.8% | 4.7% | -21.1%
26 | Cc1cc([N+](=O)[O-])c2ncccc2c1 | -12.3% | -7.7% | -2.7% | -33% | -15.7% | -6.95%
27 | NC(Cc1c[nH]c2ccc(F)cc12)C(=O)O (stereo not given) | -4.35% | -17.5% | -29.8% | -37% | -14.4% | 4.15%
28 | CCc1n[nH]c(=O)n1N1C(=O)CCC1=O | 4.25% | 18.4% | -11.7% | 5.4% | -23.8% | 23.2%
29 | CC(=O)OCC(=O)C1(O)CCC2C3CCC4CC(=O)CCC4(C)C3C(=O)CC21C (stereo not given) | -3.65% | -5.65% | -11.8% | 20.2% | 3.7% | 9.4%
30 | NC(CS)=NCCc1nc2ccccc2[nH]1 | 12.6% | 9.95% | -0.2% | -2.85% | 7.6% | 4.3%
31 | N/N=C1\C(=O)N(C2CCCCC2)C(=O)C1C(=O)NC1CCCCC1 (stereo not given) | -10.9% | -1.2% | -15% | -10.8% | -20.4% | -32.2%
32 | COc1cc([N+](=O)[O-])c(F)cc1F | -0.05% | 0.85% | -0.05% | -20.1% | 9.35% | -3.1%
33 | O=C(NCc1ccncc1)Nc1ccc(Cc2ccc(NC(=O)NCc3ccncc3)cc2)cc1 | -8.05% | -19.1% | 0.2% | 15.3% | 3.5% | 4.25%
34 | Cc1c(C2(c3cc(C(C)C)c(O)c(CN(CC(=O)O)CC(=O)O)c3C)OS(=O)(=O)c3ccccc32)cc(C(C)C)c(O)c1CN(CC(=O)O)CC(=O)O | 4.3% | 0.7% | -1.75% | 24.7% | 2.8% | 4.95%
35 | O=P1(c2ccccc2)OCC2=C(c3ccccc3)CC2=C1c1ccccc1 (stereo not given) | 16.1% | 12.2% | 4.7% | 10.1% | -2.05% | 19.9%
36 | CCOC(=O)c1c(-c2ccc(Cl)cc2)c(C#N)c(=S)n(C2OC(COC(C)=O)C(OC(C)=O)C(OC(C)=O)C2OC(C)=O)c1-c1ccccc1 (stereo not given) | -1.45% | -3.9% | -6.8% | 25.9% | 17.9% | 4.7%
37 | Cc1cc(OCC(=O)O)c(Cl)cc1Cl | -13.4% | -9.7% | -50.5% | -22.9% | -17.9% | -11.7%
38 | O=[N+]([O-])c1ccccc1Sc1ccc2c3c(cccc13)CN(CCCO)C2 | 66.3% | 7.05% | 47.6% | 6.8% | 7.15% | 50.9%
39 | COC1OCC(NC(=O)CNC(=O)CCCCCCCCCCCCC(C)C)C(O)C1O (stereo not given) | 16.2% | 5.55% | 8.75% | 32.5% | -8.1% | 18.6%
40 | Cc1cc(C)c(S(=O)(=O)O)c(Cc2ccccc2)c1 | -14.4% | -10.6% | 31.5% | -11.6% | -3.35% | 0.45%
